The list is not random: actives were taken first. Their share in the collection is about 4.7%.
Pemphigus Ab inh = inhibitors of pemphigus antibody binding to DSG3, primary screen, biochemical, bead-based, flow cytometry, scFv-GFP; hit rate 0.48% among 310,000; binding (percent of control), % at 10 µM; Desmoglein-3 (Homo sapiens), P32926; DSG3-coupled beads, scFv-anti-DSG3-GFP binding; active compounds read low;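 active = binding more than 3 SD below its plate's average and above zero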;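 note: hits lower antibody fragment binding to DSG3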
ADAM17 inh = ADAM17 inhibitors, primary screen, biochemical, QFRET; recombinant ADAM17, EDANS/DABCYL FRET peptide cleavage; inhibition, % at 6.95 µM; Disintegrin and metalloproteinase domain-containing protein 17 (Homo sapiens), P78536; hit rate 0.83% among 370,000;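 active = inhibition above the mean of compounds lying between control limits plus 3 SD, set per campaign, cut at about 8.5% in these data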;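 note: 0% = DMSO-only wells as the low control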
Target sequence (P78536 215-824 limits assumed): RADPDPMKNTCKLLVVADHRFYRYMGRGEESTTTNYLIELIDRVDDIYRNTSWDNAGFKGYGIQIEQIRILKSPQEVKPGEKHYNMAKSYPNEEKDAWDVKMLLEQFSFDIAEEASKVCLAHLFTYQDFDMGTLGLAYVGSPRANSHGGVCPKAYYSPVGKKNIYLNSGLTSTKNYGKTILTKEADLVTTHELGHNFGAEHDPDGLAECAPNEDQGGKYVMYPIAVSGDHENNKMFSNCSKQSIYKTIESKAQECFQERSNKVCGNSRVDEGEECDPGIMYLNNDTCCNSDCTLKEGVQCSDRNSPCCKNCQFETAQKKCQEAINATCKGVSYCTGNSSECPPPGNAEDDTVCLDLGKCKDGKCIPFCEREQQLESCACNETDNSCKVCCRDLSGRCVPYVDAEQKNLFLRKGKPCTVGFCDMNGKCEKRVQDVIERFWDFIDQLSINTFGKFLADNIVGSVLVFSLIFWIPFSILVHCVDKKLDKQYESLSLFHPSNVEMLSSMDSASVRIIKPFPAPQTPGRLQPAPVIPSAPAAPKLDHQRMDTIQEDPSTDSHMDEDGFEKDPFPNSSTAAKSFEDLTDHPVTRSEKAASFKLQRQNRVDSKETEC
ADAM10 inh = human ADAM10 inhibitors, primary screen, biochemical, QFRET, HTS | recombinant ADAM10, EDANS/DABCYL FRET peptide cleavage, 3 h | hit rate 0.62% among 370,000 | inhibition, % at 7 µM | Disintegrin and metalloproteinase domain-containing protein 10 (Homo sapiens), O14672;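 active = inhibition above a per-campaign cutoff equal to the mean of compounds falling between control-based bounds plus 3 SD, cut at about 20% in these data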;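 note: 0% = DMSO wells while the 100% control is not disclosed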
rCAG RNA binder = binders of r(CAG) RNA repeats, primary screen, biochemical, fluorescence; r(CAG) RNA repeat, TO-PRO-1 dye displacement fluorescence; inhibition, % at 3 µM; hit rate 1.3% among 370,000;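 active = inhibition above the plate cutoff, the mean of all test compounds on that plate plus 3 SD, cut at about 35% in these data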;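 note: 0% = DMSO alone and 100% = 100 µM mitoxantrone as full dye displacement; higher means more dye released from RNA so lower well fluorescence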
proKLK7 act = proKLK7 zymogen activators, primary screen, biochemical, fluorescence intensity | Kallikrein-7 (Homo sapiens), P49862 | purified proKLK7, EDANS-DABCYL substrate fluorescence; 100% is mature enzyme control, 0% vehicle | activation, % at 7 µM | hit rate 0.9% among 370,000;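 active = activation above the mean of all tested compounds plus 3 SD, computed per campaign excluding outliers beyond control limits, cut at about 13% in these data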
MPTP inh = mitochondrial permeability transition pore inhibitors, primary screen, biochemical, isolated mouse mitochondria, absorbance; Ca2+ swelling absorbance, 30 min; inhibition, % at 10 µM; hit rate 1.4% among 360,000;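 active = inhibition of 50% or more, scaled per plate between neutral and stimulator controls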;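 note: 0% = DMSO wells given calcium and 100% = 1 mM EGTA wells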
Rh123 counter = fluorescence retest of MPTP screen hits in isolated mitochondria, single concentration | inhibition, % at 10 µM | shares compounds with MPTP inh | AID 624504, 2012 | hit rate 78% among 5,000 | membrane potential, Rhodamine 123 fluorescence; in the data active = inhibition above about 22%;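 note: 0% = DMSO vehicle and 100% = positive control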
MPTP swell DR = mitochondrial permeability transition pore inhibitors, dose response, biochemical, absorbance, uHTS hits; IC50, µM; isolated mitochondria swelling; hit rate 58% among 780; shares compounds with MPTP inh; AID 651561, 2012; in the data active = IC50 below about 20 µM
MPTP cs DR = fluorescent counter-screen in isolated mitochondria, dose response, counter-screen for MPTP inhibitor project, biochemical, fluorescence, uHTS hits; shares compounds with MPTP inh; isolated mitochondria counterscreen, fluorescence read-out; IC50, µM; hit rate 49% among 780; AID 651564, 2012; in the data active = IC50 below about 80 µM
Active calls of the source: *; i = inactive; x = not tested or not shown.

SMILES	Pemphigus Ab inh	ADAM17 inh	ADAM10 inh	rCAG RNA binder	proKLK7 act	MPTP inh	Rh123 counter	others
S=C(NCc1cccnc1)Nc1cc(Cl)cc(Cl)c1	x	-2	12	3	0	82*	82*
O=C(Nc1ccc(Cl)c(Cl)c1)Nc1ccc(N2CCCC2)c(S(=O)(=O)Nc2ccccc2Cl)c1	89	-6	2	33	-1	100*	49*
COC(=O)[C@]12C[C@H](CC(=O)N3CCCC3)C(=O)N(Cc3ccc4c(c3)OCO4)C1=C[C@H](C(C)(C)C)O[C@@H]2C	x	-4	-13	-1	0	x	x
Clc1ccc2[nH]cc(-c3nnnn3-c3ccc4ccccc4c3)c2c1	104	2	5	19	-1	84*	77*
CCOc1cc(/C=C2\SC(=S)N(N3CCOCC3)C2=O)ccc1O	88	-3	0	-1	0	7	x
COc1ccc(CCC(=O)N2c3ccccc3N=C(c3ccc(C(F)(F)F)cc3)C2C(=O)NC(C)C)cc1 (centres undefined)	x	4	-13	5	-3	2	x
COC(=O)[C@]1(C)N[C@H](CN(C)C(=O)Nc2ccc(F)cc2)[C@@H]2C(=O)N(C)C(=O)[C@@H]21	98	-3	-7	2	0	-1	x
COc1ccc2cc(CNCCOCCOCCNCc3ccc4cc(OC)ccc4c3)ccc2c1	x	-4	-26	5	3	97*	-10
Cc1cccc2sc(N(CCN(C)C)C(=O)C3CCN(S(=O)(=O)c4cccs4)CC3)nc12	103	-1	-2	-2	0	72*	-18	MPTP swell DR=i;MPTP cs DR=>80
COc1ccc(-c2nc3ccccc3n(CC(C)C)c2=O)cc1	x	-3	-9	-1	-1	-1	x
CCn1nc(C)c(CNC(=O)c2cc(COc3ccc(F)cc3Cl)on2)c1C	86	-7	-3	-7	0	53*	36*
O=C(c1cc2c(ccc3ccccc32)o1)N1CCCCC1	110	-1	-1	-4	0	-1	x
NC(=O)c1cnc(Cc2c[nH]c3ccccc23)c(I)c1	x	-3	-1	6	0	-1	x
COc1cccc(OC)c1C(=O)NCCc1ccccc1	110	-6	-5	-2	0	0	x
COc1cc(NC(=O)CSCC(=O)Nc2cccc(C(F)(F)F)c2)c(Cl)cc1Cl	101	7	19	5	-1	58*	63*
CCOC(=O)c1ccc(NC(=O)Nc2ccc3c4c(cccc24)C(=O)N3CC)cc1	124	-1	6	2	0	95*	33*
COc1ccc(CCNc2ncnc3c2oc2ccccc23)cc1OC	119	8	-10	-4	0	97*	99*
CCC(CC)COC(=O)C1=C(C)NC(=O)NC1c1ccc(OC)cc1 (centres undefined)	102	1	6	-9	1	2	x
CCCC[C@H]1C2CC(OC(=O)Nc3cccc(F)c3)C(C2)[C@H]2CCCCN21 (some centres undefined)	x	2	1	-2	0	x	x
CC1=NN(c2ccc(Cl)cc2)C(=O)C1C(c1cccc(O)c1)c1c(C)[nH]n(-c2ccc(Cl)cc2)c1=O (centres undefined)	109	x	x	x	x	101*	20*
O=S(=O)(c1ccccc1)N1CCN(c2cc(-c3ccccc3)nc3ncnn23)CC1	103	-3	-2	1	0	82*	78*
Cc1onc(-c2ccccc2Cl)c1C(=O)N(Cc1ccccc1)C(C)C	105	-2	-6	-1	0	1	x
Cc1cc(C)c2cc(C#N)c(SCC(=O)Nc3cc(C)on3)nc2c1	114	-1	-19	3	0	1	x
CCOC(=O)C1=C(c2ccccc2)NC(=S)NC1c1cccc([N+](=O)[O-])c1 (centres undefined)	112	3	-6	-2	0	0	x
CN1C(=O)c2cc(NC(=O)Nc3ccccc3)ccc2OC[C@H]2O[C@@H](CC(=O)NC3Cc4ccccc4C3)CC[C@@H]21	x	-3	8	10	0	x	x
SMILES	Pemphigus Ab inh	ADAM17 inh	ADAM10 inh	rCAG RNA binder	proKLK7 act	MPTP inh	Rh123 counter	others
O=C(Nc1cc(C(F)(F)F)cc(C(F)(F)F)c1)c1ccc(Cn2cc(C(F)(F)F)ccc2=O)cc1	102	-2	1	2	0	72*	25*
CSCCC(NC(=O)c1ccco1)C(=O)NCC1CCCCC1 (centres undefined)	100	-2	-15	-1	-1	0	x
Cc1cc(Cl)n2c(nc3cc(F)c(F)cc32)c1C#N	x	-37	-102	3	3	95*	91*
CN(C)/C=N/c1nc2nccc(-c3ccccn3)n2n1	105	-35	-130	-2	12	-1	x
Cc1nn(C)c(Nc2ccc(Br)cc2)c1Br	105	1	2	-3	1	89*	76*
O=C(Nc1ccc(F)cc1)Nc1cccc(Br)c1	109	3	7	6	-1	89*	91*
COc1ccc2cc1Oc1ccc(cc1)C[C@H]1c3cc(c(OC)cc3CCN1C)Oc1c(OC)c(OC)cc3c1[C@H](C2)N(C)CC3	101	-7	-6	5	0	77*	-13
C=CCNc1sc(C(=O)c2ccc(Br)s2)c(N)c1C#N	89	-3	-8	12	-1	16	x
CCOc1cc(N2CCOCC2)c(OCC)cc1NC(=O)c1ccc(-n2ccnc2)c([N+](=O)[O-])c1	96	1	11	-6	1	0	x
COCCC1CCCCN1C(=O)c1cc(COc2ccc(-n3cncn3)cc2)on1 (centres undefined)	x	2	-8	-10	0	92*	100*
CCCc1cc(=O)[nH]c(SCc2cc(Cl)ccc2OC(F)F)n1	99	1	10	7	0	71*	55*
Cc1ccc2nc(-c3ccc(N)cc3)sc2c1	94	i	i	6	11	3	x

Compound activity as filed in PubChem BioAssay.
